From PubChem BioAssay (Tox21) come the findings set out here.

The nature of test [1]: qHTS assay to test for compound auto fluorescence at 535 nm (green) in HEK293 cells (AID 720680). In general terms: Quantitative high-throughput screening tests each substance at several concentrations.
Test [2] is described as follows: qHTS assay to test for compound auto fluorescence at 460 nm (blue) in HEK293 cell free culture (AID 720681). Put shortly:
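Compounds were added to cell-free DMEM with 10% FBS and fluorescence read directly. The blue channel used 405 nm excitation and 460 nm emission, with triamterene as the reference fluorophore.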

The nature of test [3]: qHTS assay to test for compound auto fluorescence at 535 nm (green) in HEK293 cell free culture (AID 720682). Put shortly:
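Green-label autofluorescence (485 nm excitation, 535 nm emission) measured on compound added to cell-free culture medium (DMEM, 10% FBS). Output is expressed relative to fluorescein.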

A short description of test [4]: qHTS assay to test for compound auto fluorescence at 590 nm (red) in HEK293 cell free culture (AID 720683). The method, boiled down:
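Cell-free wells of DMEM with 10% FBS received compound, and intrinsic fluorescence was read at excitation/emission 540/590 nm. Values expressed as equivalence to Rose Bengal sodium.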

Test [5] is described as follows: qHTS assay to test for compound auto fluorescence at 590 nm (red) in HepG2 cell free culture (AID 720684). The method, boiled down: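 Compound was pinned into wells holding MEM with 10% FBS and no cells, and red fluorescence was read at Ex/Em 540/590 nm. Signal is expressed as auto fluorescence equivalency relative to Rose Bengal sodium.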
Test [6] can be described thus: qHTS assay to test for compound auto fluorescence at 460 nm (blue) in HepG2 cell free culture (AID 720685). Put shortly: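 Compound (23 nL) or DMSO pinned into cell-free MEM with 10% FBS; blue fluorescence read at 405/460 nm excitation/emission, expressed as auto-fluorescence equivalency to triamterene.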
A short description of test [7]: qHTS assay to test for compound auto fluorescence at 535 nm (green) in HepG2 cell free culture (AID 720686).
Test [8] in a line: qHTS assay to test for compound auto fluorescence at 460 nm (blue) in HepG2 cells (AID 720687). The method, boiled down: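 HepG2 cells in MEM with 10% FBS, attached overnight at 37 C, were exposed to compound or DMSO for 1 hr at 37 C, 5% CO2. Blue fluorescence was read at 405/460 nm, with triamterene as reference fluorophore.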
In test [9] the target is Glucocorticoid receptor (Homo sapiens) (UniProt P04150). Kind of test: qHTS assay to identify small molecule agonists of the glucocorticoid receptor (GR) signaling pathway (AID 720691; active means well fitted activation curve with a large enough effect in the signal ratio in the repeat runs, not every such curve was filed as active; the % refers to the signal ratio). The method, boiled down: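 Beta-lactamase reporter activity, read as fluorescence intensity, was measured in GR-bla HeLa cells exposed to compounds for 18 h at 37 C and then loaded with LiveBLAzer B/G FRET substrate for 2 h at room temperature.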
Sequence of Glucocorticoid receptor (Homo sapiens) (P04150 whole entry, looked up): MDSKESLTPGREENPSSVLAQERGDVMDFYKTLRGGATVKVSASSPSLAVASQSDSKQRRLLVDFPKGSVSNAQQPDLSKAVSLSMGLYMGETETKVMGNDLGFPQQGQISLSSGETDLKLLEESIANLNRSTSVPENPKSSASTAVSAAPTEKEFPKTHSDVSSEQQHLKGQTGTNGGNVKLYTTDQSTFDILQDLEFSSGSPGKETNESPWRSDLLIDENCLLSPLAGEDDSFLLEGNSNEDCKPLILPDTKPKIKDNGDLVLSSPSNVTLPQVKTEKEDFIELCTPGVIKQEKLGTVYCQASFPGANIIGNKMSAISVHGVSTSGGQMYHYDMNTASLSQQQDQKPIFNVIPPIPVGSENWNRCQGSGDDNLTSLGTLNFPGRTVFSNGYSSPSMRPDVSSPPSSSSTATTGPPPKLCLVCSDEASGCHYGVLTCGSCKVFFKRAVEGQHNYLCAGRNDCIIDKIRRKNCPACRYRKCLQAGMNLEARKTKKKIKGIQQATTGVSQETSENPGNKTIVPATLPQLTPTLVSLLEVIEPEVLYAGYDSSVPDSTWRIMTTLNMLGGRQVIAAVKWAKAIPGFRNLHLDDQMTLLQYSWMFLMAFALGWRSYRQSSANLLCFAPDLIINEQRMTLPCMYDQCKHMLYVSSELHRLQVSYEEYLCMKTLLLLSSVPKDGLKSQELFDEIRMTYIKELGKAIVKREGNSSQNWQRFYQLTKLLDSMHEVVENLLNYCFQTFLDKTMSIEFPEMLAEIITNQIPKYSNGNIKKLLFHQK

Test [10] can be described thus: qHTS assay for identifying genotoxic compounds that show differential cytotoxicity against isogenic chicken DT40 cell lines with known DNA damage response pathways - wild type cell line (AID 743012). Further: nearly all actives have a fitted effect of over 60% in size. Put shortly: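 Quantitative HTS on parental DT40 cells: 40 h compound treatment at 37 C/5% CO2, with viability then determined by CellTiter-Glo luminescence. Values serve as the DNA repair-proficient reference for differential cytotoxicity.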

Test [11] is described as follows: qHTS assay for identifying genotoxic compounds that show differential cytotoxicity against isogenic chicken DT40 cell lines with known DNA damage response pathways - Rev3 mutant cell line (AID 743014). Further: nearly all actives have a fitted effect of over 55% in size.
Test [12] in a line: qHTS assay for identifying genotoxic compounds that show differential cytotoxicity against isogenic chicken DT40 cell lines with known DNA damage response pathways - Rad54/Ku70 mutant cell line (AID 743015). Further: nearly all actives have a fitted effect of over 60% in size. Further: potency means the concentration at half of the fitted maximal effect.
Test [13] can be described thus: qHTS assay to identify small molecule antagonists of the androgen receptor (AR) signaling pathway - cell viability counter screen (AID 743033; further: nearly all actives have a fitted effect of over 45% in size).
The nature of test [14]: qHTS assay to identify small molecule antagonists of the androgen receptor (AR) signaling pathway using the MDA cell line - cell viability counter screen (AID 743041; further: nearly all actives have a fitted effect of over 45% in size). Put shortly:
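MDA-kb2 AR-luc cells (MMTV-luciferase, AR/GR responsive) treated with compounds plus R1881 agonist for 16 h at 37C. CellTiter-Fluor added at 15.5 h; fluorescence read after 30 min in the same wells.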

Test [15] can be described thus: qHTS assay to identify small molecule antagonists of the glucocorticoid receptor (GR) signaling pathway - cell viability counter screen (AID 720693). Further: nearly all actives have a fitted effect of over 55% in size.
Test [16] concerns the target Glucocorticoid receptor (Homo sapiens) (UniProt P04150). Kind of test: qHTS assay to identify small molecule antagonists of the glucocorticoid receptor (GR) signaling pathway (AID 720692; active means well fitted inhibition curve with a large enough effect in the signal ratio in the repeat runs, not every such curve was filed as active; the % refers to the signal ratio). Put shortly:
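Fluorescence from cleaved LiveBLAzer B/G FRET substrate reports GRE-driven beta-lactamase in HeLa cells; compounds are tested against 5 nM dexamethasone (final) over 18 h at 37 C, substrate incubation 2 h at room temperature.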

The target of test [17] is Androgen receptor (Homo sapiens) (UniProt P10275). In words: qHTS assay to identify small molecule antagonists of the androgen receptor (AR) signaling pathway (AID 743035; active means well fitted inhibition curve with a large enough effect in the signal ratio in the repeat runs, not every such curve was filed as active; the % refers to the signal ratio). Put shortly: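 Cell line: GeneBLAzer AR-UAS-bla GripTite (HEK293). Stimulus: R1881 added after compound. Exposure: 16 h, 37C, 5% CO2. Readout: LiveBLAzer B/G FRET fluorescence after 2 h at room temperature.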
Sequence of Androgen receptor (Homo sapiens) (P10275 whole entry, looked up): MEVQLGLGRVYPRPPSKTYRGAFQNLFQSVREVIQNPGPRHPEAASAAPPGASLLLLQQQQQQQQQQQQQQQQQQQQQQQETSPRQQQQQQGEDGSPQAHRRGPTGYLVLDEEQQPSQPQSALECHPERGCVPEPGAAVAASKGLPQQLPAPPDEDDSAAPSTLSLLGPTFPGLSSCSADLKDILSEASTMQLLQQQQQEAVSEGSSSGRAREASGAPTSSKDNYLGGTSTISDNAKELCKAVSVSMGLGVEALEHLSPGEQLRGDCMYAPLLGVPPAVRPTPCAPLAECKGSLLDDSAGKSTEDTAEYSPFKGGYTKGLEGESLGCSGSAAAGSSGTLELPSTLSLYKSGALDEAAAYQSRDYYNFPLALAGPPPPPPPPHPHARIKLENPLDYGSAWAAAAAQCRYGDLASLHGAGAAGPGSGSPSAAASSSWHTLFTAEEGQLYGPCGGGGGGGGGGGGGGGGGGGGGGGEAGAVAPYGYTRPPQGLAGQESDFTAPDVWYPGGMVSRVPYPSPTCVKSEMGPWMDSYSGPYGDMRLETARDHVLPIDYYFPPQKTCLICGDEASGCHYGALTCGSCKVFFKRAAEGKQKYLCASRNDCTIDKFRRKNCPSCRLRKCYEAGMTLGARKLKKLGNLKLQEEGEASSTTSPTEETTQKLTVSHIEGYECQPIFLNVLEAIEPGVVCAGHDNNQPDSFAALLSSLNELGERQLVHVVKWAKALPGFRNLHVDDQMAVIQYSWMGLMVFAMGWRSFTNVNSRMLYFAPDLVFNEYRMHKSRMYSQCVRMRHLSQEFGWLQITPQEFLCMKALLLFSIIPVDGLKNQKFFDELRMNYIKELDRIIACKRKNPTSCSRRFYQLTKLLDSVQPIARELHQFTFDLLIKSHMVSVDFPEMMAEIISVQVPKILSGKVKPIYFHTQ

Test [18] has the same target. Kind of test: qHTS assay to identify small molecule agonists of the androgen receptor (AR) signaling pathway (AID 743036; active means well fitted activation curve with a large enough effect in the signal ratio in the repeat runs, with a control signal flat, not every such curve was filed as active; the % refers to the signal ratio). Put shortly: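 AR-UAS-bla HEK293 cells, plated 4 h before dosing, were treated with compound for 16 h at 37C. beta-Lactamase reporter read after 2 h with LiveBLAzer B/G FRET substrate at room temperature.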
Test [19] has the same target. In words: qHTS assay to identify small molecule agonists of the androgen receptor (AR) signaling pathway using the MDA cell line (AID 743040; further: nearly all actives have a fitted effect of over 20% in size). Put shortly:
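MDA-kb2 breast carcinoma cells carrying MMTV-luciferase (responsive to AR and GR), plated 5 h then treated 16 h with compounds at 37C, 0% CO2. Read-out was ONE-Glo luminescence after 30 min at room temperature.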

Test [20] has the same target. In words: qHTS assay to identify small molecule antagonists of the androgen receptor (AR) signaling pathway using the MDA cell line (AID 743042; further: nearly all actives have a fitted effect of over 55% in size). The method, boiled down: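 MDA-kb2 breast carcinoma cells carrying MMTV-luciferase (AR/GR responsive) were co-treated with compounds and the agonist R1881 for 16 h at 37C. Inhibition read as ONE-Glo luminescence; CellTiter-Fluor fluorescence measured in parallel for cytotoxicity.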

Records with an inconclusive call do not appear. Active and inactive are the calls of the source. Unless noted, the call rests on the fitted dose curve; in most records, active means well fitted curve in the direction sought with a large enough effect in the repeat runs; inconclusive means weak or mixed curves; inactive means no such curve, though single readings can be large; an effect the other way counts as inactive or inconclusive.

As to `CCCCCCC(CCCCCCCCCCC(=O)OCC(COC(C)=O)OC(C)=O)OC(C)=O` (configuration not stated), the compound was classed as inactive in [1], in test [3], in test [4], in [5], in test [7] and in test [13]. In addition, the Potency entry in [2], in [6], in [8], in test [9], in test [10] and in test [11] was “inactive” in each case. Besides, the Potency result in test [12] and in test [14] was “inactive” each time.
Regarding `C=C(C)C(=O)NCCCN(C)C`, the compound was called inactive in test [1], in test [3], in test [4], in test [5], in test [7] and in [13]. The Potency entry in [2], in [6], in [8], in test [9], in [11] and in [12] was “inactive” throughout. Further, in [14], the Potency entry is “inactive”.
Consider `CC(C)N1C(=O)c2ccccc2C1=O`, for which the compound was classed as inactive in test [1], in [3], in test [4], in [5], in [7] and in [15]. For the same compound, the compound was called inactive in test [13]. For the same compound, the Potency entry in test [2], in [6], in test [8], in [10], in test [11] and in test [12] was “inactive” in each case. Moreover, in [14], the Potency entry was “inactive”.
In the case of `CCCc1ccccc1O`, the call in test [1], in test [3], in test [4], in test [5], in test [15] and in test [13] was inactive. The Potency result in test [2], in test [6], in [8], in test [9], in [16] and in test [10] was “inactive” in each case. In addition, the Potency result in [11], in [12] and in [14] was “inactive” throughout.
Regarding `OC/C=C/c1ccccc1`, the compound was classed as inactive in [1], in [3], in test [4], in test [5], in [15] and in test [13]. Further, the Potency entry in [2], in test [6], in test [8], in test [10], in test [11] and in [12] was “inactive” each time. In addition, the Potency result in [14] was “inactive”.
Turning to `N#CC1(O)CCCCC1`, the compound was classed as inactive in test [1], in test [3], in test [4], in [5], in [15] and in [13]. Also, the Potency entry in [2], in test [6], in test [8], in [9], in [10] and in test [11] was “inactive” each time. The Potency result in test [12] and in test [14] was “inactive” throughout.
`C=C(C)C(=O)NCCC[N+](C)(C)C`: the outcome in [1], in test [3], in [4], in test [5], in [15] and in test [13] was inactive. Besides, the Potency entry in test [2], in test [6], in test [8], in test [9], in [16] and in [11] was “inactive” throughout. The Potency entry in test [12] and in test [14] was “inactive” throughout.
For `N[C@@H](CS)C(=O)O`, the call in test [1], in test [3], in test [4], in test [5] and in test [13] was inactive. Besides, the Potency result in test [2], in test [6], in [8], in [10], in test [11] and in [12] was “inactive” each time. Moreover, in test [14], the Potency result is “inactive”.
`C1COCCO1`: the compound was classed as inactive in [1], in test [3], in test [4], in [5], in [15] and in [13]. Moreover, the outcome in [18] and in test [20] was inactive. Further, the Potency entry in test [2], in test [6], in test [8], in test [10], in test [11] and in [12] was “inactive” in each case. Besides, the Potency result in test [17], in test [19] and in test [14] was “inactive” throughout.
Take `C#CC(O)CCCCC` (configuration not stated): the compound was called inactive in test [1], in test [3], in [4], in [5], in test [15] and in test [13]. For the same compound, the Potency result in [2], in test [6], in [8], in test [11], in test [12] and in test [14] was “inactive” throughout.
Turning to `Fc1ccccc1-c1ccccc1`, the outcome in test [1], in test [3], in test [4], in [5], in test [15] and in test [13] was inactive. The Potency result in [2], in test [6], in test [8], in test [9], in test [16] and in test [10] was “inactive” throughout. Further, the Potency entry in test [11], in [12] and in test [14] was “inactive” each time.
For `Cc1onc(-c2ccccc2)c1-c1ccc(S(N)(=O)=O)cc1`, the result in test [1], in test [3], in [4], in [5], in [15] and in test [13] was inactive. Further, the Potency result in test [2], in test [6], in test [8], in test [9], in [16] and in test [11] was “inactive” each time. For the same compound, in test [14], the Potency entry is “inactive”.
For `CCC(=O)/C=C/c1ccc(OC)cc1`, the call in test [1], in [3], in [4], in test [5] and in test [13] was inactive. The Potency entry in test [2], in test [6], in [8], in [9] and in [14] was “inactive” in each case. In test [12], the Potency was 54.5 µM (active).
As for `Cc1ccccc1Br`, the compound was called inactive in test [1], in test [3], in test [4], in test [5], in test [7] and in test [13]. The Potency entry in [2], in test [6], in [8], in [10], in [11] and in test [12] was “inactive” in each case. The Potency entry in [14] was “inactive”.
With `CC(C)COC(=O)C(C)C`, the outcome in test [1], in test [3], in [4], in test [5], in [15] and in [13] was inactive. The Potency result in test [2], in test [6], in test [8], in test [9], in test [16] and in [11] was “inactive” each time. Besides, the Potency entry in test [12] and in test [14] was “inactive” throughout.
Turning to `OC1OC[C@@H](O)[C@H](O)[C@H]1O` (some centres not stated), the call in test [1], in test [3], in test [4], in [5], in [15] and in test [13] was inactive. The Potency result in [2], in test [6], in test [8], in test [10], in test [11] and in test [12] was “inactive” each time. In addition, the Potency result in [14] is “inactive”.
